PostGolgi yeast = growth inhibition of a yeast mutant, post-Golgi transport screen; post-Golgi transport phenotypic cell assay; inhibition, % at 10 µM; actives 0.9% (n = 98,000);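 also: yeast cells grown in 1536-well plates; yeast grown about 18 h at 30C before absorbance read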
DAT uptake mod = human DAT dopamine uptake with cocaine, either direction | B-score at 10 µM | Q01959 | LLC-PK1 hDAT cells, [14C]-dopamine uptake with cocaine IC80; actives deviate in either direction | actives 1.3% (n = 110,000);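 active = Z score or B-score, a plate-position-corrected score, falls beyond the plate's 99.7% confidence bounds, in either direction; inactive = both scores lie inside the 99.7% bounds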
Target sequence (Q01959 whole entry, looked up): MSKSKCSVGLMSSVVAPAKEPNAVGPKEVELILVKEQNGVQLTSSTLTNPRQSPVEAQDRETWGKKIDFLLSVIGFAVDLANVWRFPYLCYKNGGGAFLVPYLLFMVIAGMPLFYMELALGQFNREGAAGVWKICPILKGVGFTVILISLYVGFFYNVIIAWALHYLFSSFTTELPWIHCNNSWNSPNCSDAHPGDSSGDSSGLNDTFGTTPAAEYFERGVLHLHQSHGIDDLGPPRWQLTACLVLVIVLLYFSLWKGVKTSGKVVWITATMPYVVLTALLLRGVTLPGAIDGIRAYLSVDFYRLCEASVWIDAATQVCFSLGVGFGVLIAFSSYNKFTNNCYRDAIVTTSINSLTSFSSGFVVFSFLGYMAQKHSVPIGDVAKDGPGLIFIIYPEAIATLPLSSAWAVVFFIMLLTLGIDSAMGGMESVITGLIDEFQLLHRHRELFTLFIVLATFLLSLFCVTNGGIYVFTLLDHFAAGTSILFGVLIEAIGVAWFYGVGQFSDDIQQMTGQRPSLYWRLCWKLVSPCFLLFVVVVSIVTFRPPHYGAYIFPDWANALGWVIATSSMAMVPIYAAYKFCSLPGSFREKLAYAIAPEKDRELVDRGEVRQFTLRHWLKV
Cav32 inh = inhibitors of human Cav3.2 T-type calcium channel; O95180; Cav3.2-expressing cells, Fluo-4 calcium fluorescence FDSS; hits give low values; B-score at 10 µM; actives 4% (n = 100,000); AID 449739;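 active = single-dose well whose peak fluorescence ratio is a statistical outlier from its plate by either plate-standardised score or position-corrected B-score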
PostGolgi ctrl = yeast control strain growth, post-Golgi counter-screen; efflux-deficient yeast background strain, growth absorbance A615, 16 h; actives 5% (n = 98,000); inhibition, % at 10 µM
PLAP activator = activators of human placental alkaline phosphatase | actives 1.2% (n = 96,000) | activation fold at 20 µM | purified PLAP enzyme, luminescent substrate read-out; hits give high values | AID 696; in the data active = activation fold above about 2
Each line names hits and unclear results; the compound was inactive in the other large screens. The list is not random: actives were taken first. Their share in the collection is about 9.6%. Rule as the data show it, unless noted: active = inhibition above about 30%; inactive = the rest.

CC1CCCCN1S(=O)(=O)c1ccc(NC(=O)CSc2nnnn2C)cc1 (stereo not given)	none (no result: Cav32 inh)
CC1(C)S[C@@H]2C(C(=O)OCc3ccccc3)NC(=O)N2C1C(=O)OCc1ccccc1 (stereo not given in full)	none (no result: PostGolgi yeast, PostGolgi ctrl, PLAP activator)
COc1ccc(/C=N/Nc2ccccc2)cc1Cn1nc(C)c([N+](=O)[O-])c1C	none
O=C(CCCCCC(=O)N(CCO)CCO)N(CCO)CCO	none
COc1ccc(CNC(=O)CCCCCn2c(SCC#N)nc3cc4c(cc3c2=O)OCO4)cc1	PLAP activator 2.1
Cc1nc([N+](=O)[O-])c(N2CCN(Cc3ccccc3)CC2)n1Cc1ccccc1	none
COc1ccc(N(Cc2ccccc2)C(=O)CSc2nnc(Cn3nnc4ccccc43)o2)cc1	Cav32 inh -5.8
Nc1sc2c(c1C(=O)NC1CCS(=O)(=O)C1)CCC2 (stereo not given)	PLAP activator 2.3
O=C(Cn1c(=O)sc2ccccc21)Nc1ccccc1	none
Cc1ccc(NC(=O)CN(c2ccccc2)S(=O)(=O)N(C)C)cc1C	Cav32 inh -3.64 (no result: PostGolgi yeast, PostGolgi ctrl, PLAP activator)
Cc1onc(-c2ccccc2)c1C(=O)Nc1nc2c(s1)CCCC2	PostGolgi ctrl 34.1
CCCC(=O)OC1CC(C)N(C(=O)c2ccccc2)c2ccc(C)cc21 (stereo not given)	Cav32 inh -4.4 (no result: PostGolgi yeast, PostGolgi ctrl, PLAP activator)
Cc1cc(/C=C(\C#N)C(=O)Nc2ccccc2)c(C)n1-c1ccc2c(c1)OCO2	PostGolgi ctrl 55
CCC(C)C(NC(=O)[C@@H](NC(=O)c1ccccc1F)C(C)C)C(=O)OC (stereo not given in full)	none
Cc1ccc(CN2CCN(CC3CC4C=CC3C4)CC2)cc1 (stereo not given)	none (no result: DAT uptake mod, Cav32 inh)
COc1ccc(-c2n[nH]c(=S)n2CC(C)C)cc1	PLAP activator 2.5
COc1ccc(N(C(=O)c2ccco2)S(=O)(=O)c2cc(Cl)c(Cl)cc2Cl)cc1	PostGolgi ctrl 31
Cc1ccc(Oc2ccccc2/C=C2\SC(=O)N(C)C2=O)cc1	none
Cn1c(NCc2ccco2)nc2c1c(=O)n(Cc1ccc(Cl)c(Cl)c1)c(=O)n2C	PostGolgi ctrl 49.1 (no result: Cav32 inh)
CCN(CC)S(=O)(=O)c1ccc(NC(=O)Cn2c(=O)sc3ccccc32)cc1	Cav32 inh -6.1
COc1ccc(-n2c(N)c(C(=O)NCc3ccco3)c3nc4ccccc4nc32)c(OC)c1	none
COC(=O)c1cc(COc2ccc3c4c(c(=O)oc3c2)CCC4)c(C)o1	none (no result: DAT uptake mod, Cav32 inh)
CC/C(=C\C(=O)c1ccncc1)Nc1ccc(O)cc1	DAT uptake mod 3.01
CCN1C(=O)N[C@H](c2ccccc2)C(C(C)=O)=C1C	none (no result: PostGolgi yeast, PostGolgi ctrl, PLAP activator)
C/C=C/C(=O)Nc1cccc(C2=NOC3(C2)C[C@@H](C(N)=O)N(C(=O)C(c2ccccc2)c2ccccc2)C3)c1 (stereo not given in full)	none (no result: PostGolgi yeast, PostGolgi ctrl, PLAP activator)
O=C(c1ccc(Br)s1)N1CCN(Cc2ccc3c(c2)OCO3)CC1	DAT uptake mod 2.1
O=C(CCCSc1nnnn1-c1cccc2ccccc12)c1ccc(F)cc1	Cav32 inh -4.6, PostGolgi ctrl 32
O=C(OCCN1C(=O)c2ccccc2C1=O)c1cccc(OC(F)F)c1	PostGolgi ctrl 36.0
CC1CN(c2nc3ccccc3nc2C(C#N)C(=O)NCc2ccc3c(c2)OCO3)CC(C)O1 (stereo not given)	Cav32 inh -7.9
O=C(Nc1cccc(C(F)(F)F)c1)c1ccc2nc(-c3ccco3)c(-c3ccco3)nc2c1	Cav32 inh -4.77
COc1ccc(-c2cc(N)n(S(=O)(=O)c3c(F)c(F)c(F)c(F)c3F)n2)cc1OC	PostGolgi yeast 103.9, PostGolgi ctrl 67.6
O=C(NCc1ccc(Cl)cc1)C(=O)NCC1OCCN1S(=O)(=O)c1cccs1 (stereo not given)	Cav32 inh -6 (no result: PostGolgi yeast, PostGolgi ctrl, PLAP activator)
Cc1ccc(NC(=S)N2CCN(C3CCCCC3)CC2)cc1	none
O=C(N1CCCCC1)C1(c2ccccc2)CCOCC1	none
O=C(c1nn(Cc2ccccc2)c(=O)c2ccccc12)N1CCN(c2ccccn2)CC1	Cav32 inh -5.6
COc1ccc(Cl)cc1NC(=O)CN1CCC(n2nnc3cc(F)ccc32)CC1	none
Cc1cc(N2CCN(c3ccccc3Cl)CC2)n2cc(-c3ccccc3)nc2n1	Cav32 inh -4.33, PostGolgi ctrl 34.0
CCN1CCN(c2ccc(NC(=O)CCc3c(C)nc4c(-c5ccccc5)c(C)nn4c3C)cc2)CC1	DAT uptake mod 2.52
O=C(N1CCOCC1)C1(c2ccccc2)CCCCC1	PostGolgi ctrl 42
COc1c2ccc(C(=O)NCCCCc3ccccc3)cc2nn1C	none
CCOC(=O)N1CCN(C(=O)CSCC(=O)Nc2nc(-c3cccs3)cs2)CC1	none (no result: PostGolgi yeast, PostGolgi ctrl, PLAP activator)
CCCCOc1ccc(OCCNS(=O)(=O)N(C)C)cc1	none

From PubChem
